The text below walks through data of PubChem BioAssay.

A short description of assay [1]: binders of probe aFSTL3 on microarray, primary screen, stem cell growth factor project, biochemical, small-molecule microarray, fluorescence 635/667 (AID 1064).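 Further: measures binding of the biotinylated anti-FSTL3 antibody to printed compounds.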 The settings on record: higher = more signal.
Assay [2] can be described thus: binders from COS7 lysate, DM2A8 probe, primary screen, torsin A project, cell lysate, small-molecule microarray, fluorescence 635/667 (AID 1065). The settings on record: higher = more signal, COS7 lysate expressing mutant human TOR1A.
The nature of assay [3]: binders of probe aFGF2 on microarray, primary screen, stem cell growth factor project, biochemical, small-molecule microarray, fluorescence 635/667 (AID 1067).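 Further: measures binding of biotinylated aFGF2 protein to printed compounds on slides; z-score merges feature fluorescence and signal-to-noise across triplicate slides.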 The settings on record: higher = more signal.
The nature of assay [4]: binders of probe aFGF10 on microarray, primary screen, stem cell growth factor project, biochemical, small-molecule microarray, fluorescence 635/667 (AID 1071).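 Further: score merges 667 nm spot intensity and signal to noise from triplicate slides.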 The settings on record: higher = more signal.
Assay [5] deals with Neurogenic locus notch homolog protein 2 (Homo sapiens) (UniProt Q04721). Briefly: Notch2 binders on small-molecule microarrays, primary screen, biochemical, small-molecule microarray, 635 nm fluorescence, stem cell growth factors (AID 1073). The settings on record: Notch2 binding, higher = more signal.
Chain of Neurogenic locus notch homolog protein 2 (Homo sapiens) (Q04721 whole entry, looked up, canonical isoform): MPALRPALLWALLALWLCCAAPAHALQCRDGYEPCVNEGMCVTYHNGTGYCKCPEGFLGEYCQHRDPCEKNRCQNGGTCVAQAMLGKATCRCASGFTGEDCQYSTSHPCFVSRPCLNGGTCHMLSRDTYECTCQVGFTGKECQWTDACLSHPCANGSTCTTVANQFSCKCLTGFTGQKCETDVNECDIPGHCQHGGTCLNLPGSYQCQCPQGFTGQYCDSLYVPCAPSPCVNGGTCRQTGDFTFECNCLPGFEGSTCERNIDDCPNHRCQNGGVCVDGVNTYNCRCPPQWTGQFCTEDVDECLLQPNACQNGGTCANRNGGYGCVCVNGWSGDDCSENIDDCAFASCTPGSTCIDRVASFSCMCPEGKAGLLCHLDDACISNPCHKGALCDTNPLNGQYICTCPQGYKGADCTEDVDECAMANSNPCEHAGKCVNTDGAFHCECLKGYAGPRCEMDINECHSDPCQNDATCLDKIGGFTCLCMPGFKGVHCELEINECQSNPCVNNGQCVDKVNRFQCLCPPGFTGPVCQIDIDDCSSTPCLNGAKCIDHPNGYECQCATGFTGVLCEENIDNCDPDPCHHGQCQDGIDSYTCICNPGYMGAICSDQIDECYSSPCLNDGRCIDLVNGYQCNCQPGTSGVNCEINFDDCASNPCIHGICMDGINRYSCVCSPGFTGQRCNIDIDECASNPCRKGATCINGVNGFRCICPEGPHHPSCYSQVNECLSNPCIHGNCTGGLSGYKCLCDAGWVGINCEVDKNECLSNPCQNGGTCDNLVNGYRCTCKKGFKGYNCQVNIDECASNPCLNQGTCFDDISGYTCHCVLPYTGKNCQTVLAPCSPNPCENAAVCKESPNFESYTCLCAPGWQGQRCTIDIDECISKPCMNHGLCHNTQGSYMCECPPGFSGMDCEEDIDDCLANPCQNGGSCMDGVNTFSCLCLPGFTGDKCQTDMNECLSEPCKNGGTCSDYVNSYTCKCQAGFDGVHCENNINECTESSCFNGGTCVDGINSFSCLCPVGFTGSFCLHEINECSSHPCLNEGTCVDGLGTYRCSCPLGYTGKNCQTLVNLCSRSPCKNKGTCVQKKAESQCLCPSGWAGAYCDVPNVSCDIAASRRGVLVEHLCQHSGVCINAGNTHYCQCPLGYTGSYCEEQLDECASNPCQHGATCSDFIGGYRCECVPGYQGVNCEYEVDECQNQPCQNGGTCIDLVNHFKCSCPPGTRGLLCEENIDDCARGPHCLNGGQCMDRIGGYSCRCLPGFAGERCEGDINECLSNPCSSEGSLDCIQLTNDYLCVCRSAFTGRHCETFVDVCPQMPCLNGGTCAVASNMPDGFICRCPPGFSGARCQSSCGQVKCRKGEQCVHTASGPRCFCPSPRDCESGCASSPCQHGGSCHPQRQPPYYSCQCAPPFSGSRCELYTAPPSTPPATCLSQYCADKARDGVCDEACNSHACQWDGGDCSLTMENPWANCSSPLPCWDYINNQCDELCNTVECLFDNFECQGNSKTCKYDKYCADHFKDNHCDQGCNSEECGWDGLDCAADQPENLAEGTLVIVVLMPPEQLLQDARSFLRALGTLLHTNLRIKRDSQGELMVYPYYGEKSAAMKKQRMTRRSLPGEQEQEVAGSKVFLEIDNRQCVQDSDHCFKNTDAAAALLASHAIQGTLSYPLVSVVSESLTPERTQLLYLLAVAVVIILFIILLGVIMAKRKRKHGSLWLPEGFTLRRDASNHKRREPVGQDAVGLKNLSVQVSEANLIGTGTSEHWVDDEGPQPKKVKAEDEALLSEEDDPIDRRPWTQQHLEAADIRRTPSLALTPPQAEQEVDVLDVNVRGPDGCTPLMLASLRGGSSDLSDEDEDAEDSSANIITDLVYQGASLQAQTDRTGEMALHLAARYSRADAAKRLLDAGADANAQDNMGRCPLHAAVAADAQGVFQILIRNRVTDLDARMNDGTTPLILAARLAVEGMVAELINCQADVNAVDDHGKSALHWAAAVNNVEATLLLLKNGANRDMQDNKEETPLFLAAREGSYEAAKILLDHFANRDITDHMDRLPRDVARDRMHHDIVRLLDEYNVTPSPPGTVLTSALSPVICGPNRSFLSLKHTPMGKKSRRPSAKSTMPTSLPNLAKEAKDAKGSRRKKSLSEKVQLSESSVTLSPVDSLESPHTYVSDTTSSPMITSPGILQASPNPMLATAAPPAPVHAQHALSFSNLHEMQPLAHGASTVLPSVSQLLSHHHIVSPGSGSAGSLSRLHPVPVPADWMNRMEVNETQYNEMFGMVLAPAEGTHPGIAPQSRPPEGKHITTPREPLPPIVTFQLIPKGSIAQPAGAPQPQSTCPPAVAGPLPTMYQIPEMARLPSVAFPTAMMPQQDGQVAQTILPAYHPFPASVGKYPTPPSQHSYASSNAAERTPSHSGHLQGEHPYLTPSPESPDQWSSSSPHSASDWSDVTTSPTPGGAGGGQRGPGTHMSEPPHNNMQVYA
Assay [6] concerns the target Pro-neuregulin-1, membrane-bound isoform (Homo sapiens) (UniProt Q02297). Briefly: NRG1 binders on small-molecule microarrays, primary screen, psychiatric disease protein project, biochemical, small-molecule microarray, fluorescence 635/667 (AID 1075).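 Further: score combines 667 nm spot fluorescence with signal to noise.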 The settings on record: NRG1 binding, 635 nm fluorescence, higher = more signal.
Assay [7] deals with Neuregulin-1 EGF-like domain. Briefly: binders of neuregulin-1 EGF-like domain, primary screen, biochemical, small-molecule microarray, 635 nm fluorescence (AID 1081).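 Further: binding of the protein to compounds printed on small-molecule microarray slides.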 The settings on record: small-molecule microarray binding, higher = more signal.
The nature of assay [8]: FRG1 promoter luciferase signal modulators, primary screen, FRG1 inhibition for FSHD, cell-based, C2C12 myotubes, firefly/Renilla luciferase, luminescence (AID 1084). The settings on record: higher = more signal, called active from +8 up or from −8 down.
Assay [9] in a line: binders of probe aFST on microarray, primary screen, stem cell growth factor project, biochemical, small-molecule microarray, fluorescence 635/667 (AID 1086).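 Further: score merges 667 nm fluorescence with signal-to-noise of each printed compound spot.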 The settings on record: higher = more signal.
The nature of assay [10]: binders of probe aHhip on microarray, primary screen, stem cell growth factor project, biochemical, small-molecule microarray, fluorescence 635/667 (AID 1087).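 Further: score merges spot fluorescence at 667nm with spot signal to noise ratio.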 The settings on record: higher = more signal.

SMILES strings stand for the structures. Activity calls are given as the source filed them.

Chain of Pro-neuregulin-1, membrane-bound isoform (Homo sapiens) (Q02297 whole entry, looked up, the tested form may be a part, canonical isoform): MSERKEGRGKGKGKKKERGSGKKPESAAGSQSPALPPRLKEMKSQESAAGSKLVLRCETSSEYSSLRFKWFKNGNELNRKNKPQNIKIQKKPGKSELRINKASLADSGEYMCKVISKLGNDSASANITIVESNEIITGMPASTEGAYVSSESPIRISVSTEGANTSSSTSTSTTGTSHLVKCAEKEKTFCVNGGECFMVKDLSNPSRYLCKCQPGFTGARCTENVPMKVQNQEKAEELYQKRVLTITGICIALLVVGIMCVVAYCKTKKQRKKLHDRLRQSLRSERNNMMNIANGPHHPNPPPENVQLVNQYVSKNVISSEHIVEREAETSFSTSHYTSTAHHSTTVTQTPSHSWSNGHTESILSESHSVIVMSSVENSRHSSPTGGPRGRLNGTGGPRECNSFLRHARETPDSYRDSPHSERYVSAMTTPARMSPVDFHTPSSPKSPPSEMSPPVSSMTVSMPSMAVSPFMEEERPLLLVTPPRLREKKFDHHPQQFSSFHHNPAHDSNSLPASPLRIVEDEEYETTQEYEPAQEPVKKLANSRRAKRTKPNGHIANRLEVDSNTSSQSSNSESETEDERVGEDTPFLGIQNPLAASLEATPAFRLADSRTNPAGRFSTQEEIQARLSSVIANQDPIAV

As to `N#Cc1ccc(NN2C(C(O)C3CCCCC3)C=CC3C(=O)N(c4ccccc4)C(=O)C32)cc1` (stereo not given), the composite z-score in [1] was 0.0086; in assay [2] it was -0.433; in assay [3], 0.0429; in assay [4] it was 0.461; in assay [5], 1.58; in assay [6], 1.31. Moreover, the composite z-score in assay [7] worked out at 1.33; in assay [9], 1.38; in assay [10] it was 0.754. In addition, in [8], the z-score was -0.585 (inactive).
As for `CCOC(=O)C[C@H]1[C@H](OC(=O)c2ccc(-c3ccccc3)cc2)[C@@H](NC(=O)Cc2ccc(OC)cc2)c2cc(OCCCO)ccc2N1C(=O)c1ccc2ccccc2n1`, the composite z-score in assay [1] is -0.389; in [2], -0.188; in assay [3] it was 0.0176; in assay [4], 0.178; in [5], 0.76; in assay [6], 0.33. Further, the composite z-score in [7] is 0.0896; in assay [9], 0.484; in [10] it was -0.0645. In addition, the z-score in assay [8] is 0.817 (inactive).
As for `Cc1ccc(S[C@]2(C(=O)NCC(C)C)CC(=O)N(Cc3ccccc3)[C@@H]2c2ccc(CO)cc2I)cc1`, the composite z-score in [1] was -0.0472; in assay [2] it was 0.0315; in [3], 0.0664; in assay [4] it was 0.161; in assay [5], 0.533; in assay [6] it was 0.892. Moreover, the figures for the composite z-score in assay [7], in assay [9] and in assay [10] were 1.27, -0.325 and -0.0427, respectively. The z-score in [8] is -2.06 (inactive).
Take `CC(C)N1C(=O)C[C@@](C(=O)NCc2ccccc2)(c2ccc([N+](=O)[O-])cc2)[C@H]1c1ccc(CO)cc1`: the composite z-score in assay [1] is 0.539; in assay [2], 1.22; in [3], -0.138; in assay [4], -0.136; in [5], 0.0796; in assay [6] it was -0.524. Further, the figures for the composite z-score in assay [7], in [9] and in assay [10] were 1.25, -0.699 and -0.201, respectively. Further, the z-score in assay [8] is 0.167 (inactive).
Turning to `NC(=O)NCC#Cc1ccc2c(c1)[C@]1(C(=O)N2)[C@H](C(=O)NC[C@H](O)c2ccccc2)[C@H]2C(=O)O[C@H](c3ccccc3)[C@H](c3ccccc3)N2[C@@H]1c1ccc(O)cc1`, the composite z-score in [1] was -0.261; in assay [2], 0.362; in assay [3], 0.337; in assay [4] it was 0.896; in [5], 0.857; in [6], 1.38. In addition, the figures for the composite z-score in assay [7], in [9] and in [10] were 0.983, 0.077 and 0.356, respectively. For the same molecule, the z-score in [8] was 1.11 (inactive).
Consider `CC(=CC1CCCCC1)[C@@H](NC(=O)c1ccc(C(F)(F)F)cc1)c1ccc(-c2ccccc2)cc1`, for which the composite z-score was 0.21 in [1]; -0.259 in [2]; 0.0083 in assay [3]; -0.0821 in [4]; 0.0836 in [5]; 1.02 in assay [6]. In addition, the composite z-score in [7] was -0.54; in [9], 0.112; in assay [10], 0.57. For the same molecule, in [8], the z-score was 0.235 (inactive).
As to `O=c1cccc(C=Cc2ccccc2)o1`, the composite z-score in assay [1] was 0.236; in assay [2] it was -0.609; in [3], -0.144; in assay [4], -0.0239; in assay [5], -1.03; in assay [6], -0.458. Besides, the composite z-score in assay [7] was -0.0882; in [9], -0.369; in assay [10], -0.0994. Moreover, the z-score in [8] is 0.242 (inactive).
Turning to `CCOc1cc(C(O)C2C=CC3C(=O)N(c4ccccc4)C(=O)C3N2Nc2ccc([N+](=O)[O-])cc2)ccc1O` (stereo not given), the composite z-score in [1] is -0.549; in [2], 0.23; in assay [3], 0.0139; in assay [4], 0.516; in assay [5], 0.796; in assay [6], 0.946. Moreover, the composite z-score in [7] is 0.943; in [9], 0.311; in [10], -0.271. Further, in assay [8], the z-score was -0.374 (inactive).
Consider `CS(=O)(=O)CCOC(=O)C1=CC(c2ccc(CO)cc2)=CC(C2CC2)N(Cc2cc3c(cc2Br)OCO3)C=C1C(=O)OCCS(C)(=O)=O` (stereo not given), for which the composite z-score in [1] is -0.232; in assay [2], 0.28; in assay [3], -0.0266; in assay [4], 0.959; in assay [5] it was 1.13; in assay [6] it was 1.78. Also, the composite z-score in assay [7] stood at 1.27; in [9], 0.566; in assay [10], 0.245. In addition, in assay [8], the z-score is -2.1 (inactive).
Regarding `CCOC(=O)C[C@H]1[C@H](OC(=O)Cc2ccc3c(c2)OCO3)[C@@H](NC(=O)C2CCCCC2)c2cc(OCCCO)ccc2N1C(=O)Cc1ccc(OC)cc1`, the composite z-score in [1] was -0.397; in assay [2], 0.0664; in assay [3] it was -0.048; in assay [4], 0.145; in [5], 1.17; in assay [6] it was -0.054. Moreover, the results for the composite z-score in assay [7], in assay [9] and in assay [10] were 0.86, 0.364 and 0.0515, respectively. Further, the z-score in assay [8] was -2.5 (inactive).
`CC(C)(C)OC(=O)CC[C@@]1(C(=O)NCCN2CCOCC2)N=C(c2ccc(OCCCO)cc2)O[C@@H]1c1ccccc1`: the composite z-score in [1] is 1.11; in assay [2], 1.4; in [3], 0.0189; in assay [4], 0.262; in assay [5], 1.28; in assay [6] it was 1.75. In addition, the results for the composite z-score in assay [7], in [9] and in assay [10] were 1.2, 0.972 and 0.167, respectively. For the same molecule, the z-score in [8] is 0.951 (inactive).
Consider `COCC(=C=CC[C@H](O)c1ccc(OCCO)cc1)C[C@H](O)c1cc(Cl)cc(Cl)c1O`, for which the composite z-score is -0.327 in assay [1]; 0.95 in assay [2]; -0.0125 in assay [3]; 0.754 in [4]; 0.623 in [5]; 0.458 in [6]. For the same molecule, the composite z-score was 1.16 in [7], 0.582 in [9] and 0.0505 in assay [10]. Also, in [8], the z-score is -3.67 (inactive).
Consider `CC(C)N1C(=O)[C@@]2(c3ccc([N+](=O)[O-])cc3)CC(=O)N(CC34CC5CC(CC(C5)C3)C4)[C@@H]2c2ccc(CO)cc21`, for which the composite z-score in assay [1] is -0.448; in assay [2], -1.26; in assay [3], -0.188; in [4], -0.373; in assay [5], -1.16; in [6] it was -0.34. Further, the composite z-score in assay [7] was -0.867; in assay [9], -0.39; in [10], -0.164. Further, the z-score in assay [8] is 0.63 (inactive).
Consider `CC(C)Cc1ccc(CN2CC[C@@H](NS(=O)(=O)c3ccccc3)C2)cc1`, for which the composite z-score is -0.402 in assay [1]; 1.96 in assay [2]; -0.192 in assay [3]; -0.188 in assay [4]; -1.43 in assay [5]; -0.163 in assay [6]. Moreover, the composite z-score in assay [7] is -0.0314; in assay [9], -0.459; in [10] it was -0.132. In [8], the z-score was -0.803 (inactive).
Turning to `[N-]=[N+]=NCc1ccccc1C[C@]1(C(=O)NCCN2CCOCC2)N=C(c2ccc(OCCCO)cc2)O[C@H]1c1ccccc1N=[N+]=[N-]`, the composite z-score was 0.446 in assay [1]; 0.57 in assay [2]; 0.0618 in assay [3]; 0.855 in assay [4]; 1.57 in assay [5]; 1.6 in [6]. The composite z-score in [7] was 1.29; in assay [9] it was 1.25; in assay [10], -0.236. The z-score in assay [8] is -0.653 (inactive).
Take `C[C@]1(C(=O)NCc2ccccc2)c2ccccc2C(=O)N(Cc2cc(F)cc(C(F)(F)F)c2)[C@H]1c1ccc(CO)cc1`: the composite z-score in assay [1] is 0.46; in assay [2] it was -0.512; in assay [3] it was -0.0894; in assay [4], -0.0459; in [5], -0.706; in assay [6], -0.353. Further, the results for the composite z-score in [7], in assay [9] and in assay [10] were 1.26, -0.344 and -0.0994, respectively. Further, the z-score in assay [8] was -3.12 (inactive).
